# Assay outcomes as filed in PubChem.
# Only some compounds are listed: those with a hit (about 15% of all), similar ones and a draw of the others.
# Pf growth 96h = inhibits malaria parasite growth, 96 h; Potency, µM (highest dose often 28.7 µM), for inactives: at the top dose activity change, negative = inhibition, most hits filed as inhibitors; 320,000 tested, 6.9% active; AID 504834; P. falciparum luciferase reporter growth, 96 h; further: potency means the concentration at half of the fitted maximal effect; on the % scale 0 is the no-effect control and ±100 the full control effect
#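 Two-generation exposure (96 h) targets delayed-death phenotype. Reporter parasites carrying integrated firefly luciferase, in red cells at 2% hematocrit and 0.05% parasitemia final, kept at 37 C, 5% CO2; luminescence loss indicates inhibition.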
# Pf growth 48h = P. falciparum growth inhibition at 48 hours (one generation); Potency, µM (titrated, usually from 28.7 µM), for inactives: top-dose activity change, negative = inhibition, usual class: inhibitors; 310,000 tested, 5.9% active; P. falciparum luciferase growth in erythrocytes, 48 h; further: potency means the concentration at half of the fitted maximal effect; on the % scale 0 is the no-effect control and ±100 the full control effect
#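 Luciferase-expressing parasites in RBCs, 2% Hct / 0.1% parasitemia final; RPMI 1640 + 0.5% Albumax; 37 C, 5% CO2, one generation; luminescence read-out, lower signal = inhibition.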
# HCV inh = HCV inhibition; Huh7.5.1 HCVcc-Cre infection, luciferase reporter, 44 h; Potency, µM (titrated, usually from 41.8 µM), for inactives: at the top dose activity change, negative = inhibition, most hits filed as inhibitors; 340,000 tested, 3.4% active; AID 651820; further: potency means the concentration at half of the fitted maximal effect; on the % scale 0 is the no-effect control and ±100 the full control effect
#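 Cells (1,000/well) were plated 4 h before compound, then infected with HCVcc-Cre virus (~0.5 moi). After 44 h further culture, infection was read as luciferase luminescence following a 15 min substrate incubation at room temperature.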
# HCMV antiviral = blocks human cytomegalovirus replication; HFF cells, HCMV-luciferase reporter, 72 h; hits give low values; activity change, negative = inhibition, % at 57.5 µM; 410,000 tested, 4.5% active; AID 1259415; in the data active means activity change below about -60%; inconclusive means no clear call, values can overlap the other calls; inactive means above about -39%; further: on the % scale 0 is the no-effect control and ±100 the full control effect
#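 Inhibition of viral replication was scored as loss of reporter luminescence in HFFs infected with HCMV-luciferase (MOI 1 PFU/cell) for 72 h; compounds tested at 2 doses, normalized to buffer and Salinomycin controls.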
# Sm TGR inh = S. mansoni TGR enzyme inhibition. Q962Y6. purified TGR, DTNB reduction, TNB absorbance 405 nm. 360,000 tested, 3% active. AID 485364. Potency, µM (highest dose often 114 µM), without a hit: top-dose activity change, negative = inhibition, hits mostly inhibitors; further: potency means the concentration at half of the fitted maximal effect; on the % scale 0 is the no-effect control and ±100 the full control effect; nearly all actives have a fitted effect of over 60% in size
#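 First, TGR (20 nM dispensed) and NADPH were mixed with compound. Second, a 15 min room-temperature incubation followed. Third, further NADPH and then DTNB were added to start the reaction. Finally, TNB absorbance was monitored kinetically.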
# SARS PLP yeast = SARS-CoV PLP inhibition in yeast. S. cerevisiae expressing SARS-CoV PLpro, growth rescue. Potency, µM (titrated, usually from 32.9 µM), inactives show top-dose activity, positive = growth rescue, hits mostly activators. 330,000 tested, 0.19% active. AID 485353; calls by dose curve; further: potency means the concentration at half of the fitted maximal effect; 0% is about no effect; nearly all actives have a fitted effect of over 55% in size
# * marks the source's active call; other numbers are inactive results; ? = inconclusive; / = not tested or not shown; ! = not active in a repeat; [ ] = remark or other dose. Unless noted, the call rests on the fitted dose curve; in most records, active means well fitted curve in the direction sought with a large enough effect; inconclusive means small, poorly fitted or top-dose-only effect, or another doubt; inactive means no such curve, though single readings can be large; an effect the other way counts as inactive or inconclusive.
SMILES,Pf growth 96h,Pf growth 48h,HCV inh,HCMV antiviral,Sm TGR inh,SARS PLP yeast
CCOC(=O)COc1ccc(F)cc1C(=O)c1ccn2nc(-c3ccc(Cl)cc3)cc2n1,/,/,/,4,-1%,/
CC1(C)C2CC[C@]3(C)C(CC=C4[C@@H]5C[C@@](C)(CO)[C@@H](O)C[C@]56C[C@@H](OC6=O)[C@]43C)[C@@]2(C)CC[C@@H]1O (some centres undefined),/,/,1.3µM*,26,/,/
COC(=O)Nc1ccc2c(c1)N(C(=O)CCN(C)C)c1ccccc1CC2,7.4µM*,-6%,-13%,-38,-5%,-7%
Cc1ccc(S(=O)(=O)N2CCCCC2)cc1NC(=O)Cn1cnnn1,-15%,-14%,27%,-6,15%,-1%
Cc1nc(-c2ccc(NC(=O)c3ccccc3C)cc2)cs1,-55%[5.75 µM],369%,?,-12,0%,-3%
Cc1cc2[nH]c(=O)c(=O)[nH]c2cc1S(=O)(=O)Nc1cccc(Cl)c1,17%,-11%,13%,11,-4%,5%
CCOCCCNCc1cccc(OCc2ccc(F)cc2)c1,12µM*,?,?,-18,12%,1%
CCN1CCc2c(OCC(=O)Nc3ccc4c(c3)OCCO4)cccc2C1=O,6.6µM*,-40%[1.15 µM],/,/,3%,-1%
O=[N+]([O-])c1ccccc1OCCCn1cnc2ccccc21,2.3µM*,32%,-11%,117,0%,-3%
COc1cccc(O)c1CN1CCC(n2nccc2NC(=O)c2ccc3c(c2)OCO3)CC1,14%,12µM*,1%,-6,-14%,?
Cc1ccc(C)c(OCCn2cc(/C=C(\C#N)C(=O)NCc3ccco3)c3ccccc32)c1,0%,9.3µM*,-19%,37,-2%,-1%
CCOc1ccc(NC(=O)CN2CCN(Cc3ccccc3)S2(=O)=O)cc1,/,/,/,-12,-13%,/
CCc1nnc(NC(=O)c2nc(SCc3ccc(F)cc3)ncc2Cl)s1,/,/,/,17,6%,/
COc1ccc(C2=NOC(C(=O)Nc3cc(Br)ccc3O)C2)cc1OC (centres undefined),2%,15µM*,1%,-2,-1%,-9%
CCN=C1NN=C(c2c[nH]c3ccccc23)CS1,-89%,266%,9%,84,4%,1%
CN(C)N1C(N)=C(C#N)C(c2ccsc2)C2=C1CC(C)(C)CC2=O (centres undefined),14%,-20%,41%,-29,-16%,2%
CSc1nc(N(C)NC(=O)c2ccc(Cl)cc2)c2ccccc2n1,3.7µM*,3.3µM*,?,-65*,4%,-2%
O=C(CCC(=O)N1CC2CCCN2c2ccccc21)NCc1ccc(F)cc1 (centres undefined),/,/,/,7,4%,/
CCN(CC)c1ccc(NC(=O)c2ccc(Br)o2)cc1,10µM*,-13%,-23%,75,-16%,0%
O=C(O)C1Cc2c([nH]c3ccccc23)C(c2ccc3c(c2)OCO3)N1 (centres undefined),9.3µM*,3%,-3%,-14,-27%,0%
CCOCCCn1c(SCC(=O)Nc2cc(C)ccc2C)nc2c(oc3ccccc32)c1=O,/,/,/,4,3%,/
CCCn1c(/C=N/Nc2nc3ccccc3[nH]2)nc2ccccc21,4.1µM*,1.9µM*,?,-99*,-1%,-50%
Clc1ccc(-c2nnc3sc(-c4ccccn4)nn23)cc1,/,26%,/,/,-17%,0%
CCN(CC(=O)N1CCCCCC1)S(=O)(=O)c1ccc(C)cc1,7.4µM*,-15%,13%,-4,-4%,-4%
COc1cccc(CC(=O)NCc2ccc3c(c2)CCN3C(C)=O)c1,/,/,/,-3,-2%,/
SMILES,Pf growth 96h,Pf growth 48h,HCV inh,HCMV antiviral,Sm TGR inh,SARS PLP yeast
CCOc1cccc2sc(NC(=O)CS(=O)(=O)c3ccc(C)cc3)nc12,/,/,/,0,0%,/
O=C(CN1CCN(C(=O)c2ccc(-c3nc4ccccc4s3)o2)CC1)Nc1ccc(F)cc1,13µM*,12µM*,13µM*,-2,-5%,-2%
CCc1cccc(CC)c1N(COC)C(=O)Cn1c(C(C)O)nc2ccccc21 (centres undefined),9.3µM*,0%,2%,7,-9%,-4%
CCOc1ccccc1Nc1nc(-c2sc(C)nc2C)cs1,-2%,?,?,59,0%,3%
CC1(Cc2ccc(OC(F)(F)F)cc2)C(=O)Nc2ccc(S(=O)(=O)NC3CCCCC3)cc21 (centres undefined),/,/,/,-99*,/,/
CC(C)C[C@H](CO)N(Cc1ccccc1)S(=O)(=O)N(Cc1ccccc1)[C@@H](CO)CC(C)C,/,/,?,?,/,-8%
COc1ccc(S(=O)(=O)NCCSCc2ccco2)cc1OC,?,/,6%,8,11µM*,-1%
O=C1C(c2ccccc2)C2C=CC(C2)N1O (centres undefined),/,/,36%,-5,/,/
COC(=O)[C@@]1(Sc2ccc(OC)cc2)CC(=O)N[C@@H]1c1ccc(OC(C)C)c(OC)c1,/,/,/,-5,/,/
C=CCn1c(SCC(=O)NC2CCCc3ccccc32)nnc1-c1ccncc1 (centres undefined),44%,?,0%,-16,0%,1%
CN1c2ccc([N+](=O)[O-])cc2CC2(C(=O)NC(=O)N(c3ccc(Br)cc3)C2=O)C1c1ccccc1 (centres undefined),?,1.7µM*,?,-9,15%,0%
CCN(CC)S(=O)(=O)c1ccc2c(c1)N(CC(=O)N1CCN(c3cccc(Cl)c3)CC1)C(=O)CO2,/,/,/,-22,?,/
Clc1ccc(-c2nnc(CSc3nnc(-c4cccs4)n3Cc3ccccc3)o2)cc1,?,?,?,-88*,-6%,-16%
CC1CCCN(CCOCCOc2ccc(Cl)cc2Br)C1 (centres undefined),12µM*,12µM*,-29%,-30,4%,-1%
COc1ccc(NC(=O)CCCCCN2C(=O)[C@@H]3Cc4ccccc4CN3C2=O)cc1Cl,12µM*,-16%,?,-34,-16%,4%
CCOC(=O)N1CCN(C(=O)c2ccc(Oc3ccc([N+](=O)[O-])cc3)cc2)CC1,44%[5.75 µM],?,?,-83*,9%,0%
O=C(Nc1nnc(SCc2cc(=O)n3cc(Cl)ccc3n2)s1)c1cccc(F)c1,/,/,/,-13,2%,/
Cc1ccc(CNCCCn2cnc3c(OCc4ccccc4)ncnc32)o1,/,/,-8%[8.37 µM],4,/,/
COc1ccc(NC(=O)c2cccc(N3C(=O)C4C5C=CC(C5)C4C3=O)c2)cc1 (centres undefined),17%,-6%,/,82,-1%,25%
CCc1ccc(C(O)c2ncc(-c3cccc4ccccc34)[nH]2)cc1 (centres undefined),/,/,/,3,/,/
